ATXN2 expr inh: reduces ATXN2 reporter expression in HEK-293 cells; Potency, µM (highest dose often 57 µM), for the others: top-dose activity change, negative = inhibition, hits mostly inhibitors; 0.72% of 360,000 active; HEK-293 ATXN2-luciferase reporter, luminescence, 24 h; note: potency is the fitted concentration of half-maximal effect; % is set by controls: 0 for no effect and ±100 for the full control effect; nearly all actives have a fitted effect of over 55% in size
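qHTS (up to 57 uM final) was run with 24 h compound exposure of reporter cells at 37 °C. Each well was multiplexed: SteadyGlo luminescence measured ATXN2-luciferase expression after a fluorogenic Gly-Phe-AFC viability readout (25 uM final).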
ATXN viability: cell viability loss in ATXN counter-screen; Potency, µM (highest dose often 56.7 µM), usual class: cytotoxic; 0.49% of 400,000 active; S2 cells (HEK-293 line with an ATXN2-luciferase reporter) viability, CellTiter-Fluor protease fluorescence, 24 h; AID 651635; note: potency is the fitted concentration of half-maximal effect; nearly all actives have a fitted effect of over 40% in size
CtBP-E1A blk: blocks the CtBP interaction with E1A. AlphaScreen GST-E1A/His-CtBP binding, 1536-well; hits give low values. activity change, % (test concentration not listed). 0.49% of 340,000 active; in the data active = activity change below about -65%; inconclusive = mostly about -30% to -63%; note: % is set by controls: 0 for no effect and ±100 for the full control effect
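Steps: dispense buffer (Tris pH 8.0, NaCl 300 mM, TCEP 1 mM, BSA, Tween 20); add 5X protein mix (GST-E1A, His-CtBP, 125 nM each); pin 23 nL compound; 2 h at 37 °C, dark; add 5X beads (50 ug/mL); 1 h; read.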
HepG2 viability: HepG2 cytotoxicity, counter-screen for TGF-b inhibitors. HepG2 CAGA-GFP viability, ATP luminescence, 18 h. Potency, µM (series often up to 46.1 µM), without a hit: at the top dose activity change, negative = cytotoxicity, most hits filed as cytotoxic. 0.76% of 410,000 active. AID 588856; note: potency is the fitted concentration of half-maximal effect
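HepG2 CAGA-GFP cells (1000/well, DMEM with 1% FBS) received compound, then TGF-beta at 500 pg/mL final, and were incubated 18 hours at 37 degrees C. Viability was read by CellTiter-Glo luminescence. Media-only wells were set as complete cell-killing and DMSO as no toxicity.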
Six1-Eya2 inh: inhibitors of human Six1/Eya2 interaction | AlphaScreen GST-Six1/His-Eya2 binding, biochemical; hits give low values | activity change, % (concentration not given with the values) | 0.56% of 360,000 active; in the data active = activity change below about -65%; inconclusive = mostly about -30% to -63%; note: % is set by controls: 0 for no effect and ±100 for the full control effect
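AlphaScreen luminescence read after one hour at 37 °C in darkness. Pin-transferred compounds met GST-Six1 and His-Eya2 protein (5X stock 250 nM/500 nM) plus glutathione donor and Ni-chelate acceptor beads (5X, 50 ug/mL).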
TGFb inhibitor: inhibitors of TGF-b signaling; HepG2 CAGA-GFP TGF-b/SMAD3 reporter, GFP fluorescence, 18 h; TGF-beta stimulated, 500 pg/mL final; Potency, µM (series often up to 46.1 µM), without a hit: at the top dose activity, negative = inhibition, hits mostly inhibitors; 1.2% of 410,000 active; AID 588855; note: potency is the fitted concentration of half-maximal effect; % is set by controls: 0 for no effect and ±100 for the full control effect; nearly all actives have a fitted effect of over 65% in size
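TGF-beta reporter screen: HEPG2 CAGA-GFP, 1% FBS, 500 pg/mL TGF-beta final, 18 h; per-cell GFP summed per well; curves fitted and categorized by class.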
Starred values were filed as active, the others as inactive; i = inactive; ? = inconclusive; nt = no result shown; [ ] = dose if it differs, or a comment. In the library only some 2.8% were active in any assay of this set; here they are far more common. Unless noted, calls come from the whole dose curve; as a rule, active = well fitted curve in the direction sought with a large enough effect; inconclusive = small, poorly fitted or top-dose-only effect, or another doubt; inactive = no such curve, though single readings can be large; an effect the other way counts as inactive or inconclusive.

SMILES | ATXN2 expr inh | ATXN viability | CtBP-E1A blk | HepG2 viability | Six1-Eya2 inh | TGFb inhibitor
CCN(CC)c1ccc(/C=C/c2ccc3ccccc3n2)cc1 | nt | nt | nt | 3.2µM* | nt | 2.5µM*
CCOc1ccc(CCN2C(=S)N([C@@H](Cc3ccc(O)cc3)CN3CCC[C@@H]3CN3C(=S)NC[C@@H]3Cc3ccc(O)cc3)C[C@@H]2Cc2ccc(O)cc2)cc1 | ? | ? | 4 | nt | -2 | nt
Cc1nnsc1C(=O)N/N=C/c1ccc2ccccc2c1O | ? | ? | -71* | 2% | -87* | 2%
O=C(CN1C(=O)c2ccccc2S1(=O)=O)Nc1ncc(Cl)cc1Cl | 5µM* | i | -11 | 3% | -12 | 18%
CCN(CC)c1ccc(/C=C2/C(=O)ON=C2C)cc1 | -11% | i | -21 | -24% | -9 | -1%
COc1ccc(Cl)cc1NC(=O)NC1CCCCC1 | -15% | i | 1 | -5% | 11 | 7%
Cc1ccc(N2C(=O)CS(=O)(=O)C23C(=O)N(Cc2cccc(F)c2)c2ccccc23)cc1Cl (configuration not stated) | -4% | i | nt | -5% | nt | 0%
O=C(CP(=O)(c1ccccc1)c1ccccc1)N/N=C/c1cc(Br)cc(Br)c1O | 10µM* | i | 0 | -45% | 0 | -18%
O=S(=O)(c1ccccc1)N1CCN(c2ccnc3cc(Cl)ccc23)CC1 | 13µM* | ? | nt | -30% | -2 | ?
NS(=O)(=O)c1ccc(N=Nc2c(O)ccc3ccccc23)cc1 | -6% | ? | 1 | -74% | -16 | ?
CN1CCN(c2ccc(NC(=O)COc3ccc4ccccc4c3)cc2)CC1 | -14% | i | -2 | -9% | 10 | -9%
COc1cc(OC)cc(C(=O)NCC(=O)OCC(=O)Nc2ncc(Cl)cc2Cl)c1 | 3% | ? | -17 | 2% | 0 | 0%
Cc1ccc(N(NC(=O)C(O)(c2ccccc2)c2ccccc2)C(=O)CCl)cc1 | 28µM* | 18µM* | 1 | 16µM* | -5 | ?
Cc1oc(-c2ccc3c(c2)OCCO3)cc1C(=O)O | 7.1µM* | ? | -19 | -57% | -6 | 5%
CN(C)CCCNC(=O)C[C@H]1C[C@H](C(=O)N2CCCCC2)[C@@]2(C)c3[nH]c4cc(-c5ccco5)ccc4c3CCN2C1=O | -21% | ? | 9 | -86% | 1 | ?
COc1ccc(NS(=O)(=O)c2cccc(NC(=O)c3ccc(Cl)nc3)c2)cc1 | -21%[11.3 µM] | i | -10 | 1% | -5 | ?
CCCCN1CC(c2nc3ccccc3n2CCCCOc2ccccc2C)CC1=O (configuration not stated) | -24% | ? | nt | 18µM* | nt | ?
CCC(=O)N1c2ccccc2CC1C(=O)NCc1ccc(CC)cc1 (configuration not stated) | -5% | i | nt | -24% | nt | 1%
COc1ccc(C(=O)N(Cc2cc3cccc(C)c3nc2N(C)C)CC2CCCO2)cc1 (configuration not stated) | nt | i | nt | nt | nt | nt
Cc1ccc(-n2ncc(C(=O)NCCN3CCC(Cc4ccccc4)CC3)c2C2CCN(C(=O)OC(C)(C)C)CC2)cc1 | nt | nt | nt | 13µM* | nt | ?
Cc1cc(N2CCOCC2)ccc1/C=C\[N+](=O)[O-] | ? | ? | 5 | 18µM* | 2 | 11µM*
CCN(CC)c1ccc(N=C2C(=O)Nc3ccccc32)cc1 | ? | ? | ? | 13µM* | -28 | ?
Clc1ccc2c(NCCNC3CCCCC3)ccnc2c1 | 2.2µM* | nt | -21 | 13µM* | 5 | ?
CCCCn1c2c(c(=N)c3c1CCC3)CCC2 | ? | i | -2 | 4% | -10 | ?
C[C@H](CCC(=O)O)[C@H]1CCC2C3C[C@H](O)[C@@H]4C[C@H](O)CC[C@]4(C)C3CC[C@@]21C (some centres not stated) | 0% | nt | nt | nt | nt | nt
COc1cccc(C=NNC(=O)c2ccncc2)c1O | 10µM* | i | -94* | -11% | -80* | 14%
Fc1ccccc1Cn1c(-c2ccccc2)nc2ccccc21 | ? | 32µM* | nt | -68% | nt | ?

Screening results deposited in PubChem by National Center for Advancing Translational Sciences (NCATS).
